Reference: PubChem BioAssay (Tox21)
Where “and” joins values, the source holds several entries; their conditions need not be identical. Identical values can stand only once. Results filed as inconclusive are left out. Entries that show only a call come without a potency. Some structures have more than one record in an assay (separate samples or runs), and their calls can disagree. Calls of active or inactive are those of the source. The call rests on the fitted dose curve; in most records, active means well fitted cell-killing curve with a large enough effect in the repeat runs; inconclusive means weak or mixed curves, or effect the other way; inactive means no such curve, though single readings can be large or run the other way.

test: qHTS assay to identify small molecule antagonists of the thyroid receptor (TR) signaling pathway - cell viability counter screen (AID 743064); conditions: GH3.TRE-Luc viability, CellTiter-Fluor, 24 h; series mostly up to 70.3 µM; activity change, negative = cytotoxic: at the top concentration; further: nearly all actives have a fitted effect of over 50% in size
Description: National Center for Advancing Translational Sciences [NCATS]
NIH Chemical Genomics Center [NCGC]
U.S. Environmental Protection Agency [EPA]
National Institutes of Environmental Health Sciences [NIEHS]
National Toxicology Program [NTP]
U.S. Food and Drug Administration [FDA]
Thyroid receptor (TR), a nuclear hormone receptor, plays an important role in development, proliferation, differentiation, metabolism, brain function, and cardiovascular system. […] To profile the Tox21 10K compound library in TR signaling, a cell-based GH3-TRE-Luc assay (GH3.TRE-Luc cell line, developed by the laboratory of Dr. Albertinka J. Murk, Wageningen University) was used to measure the inhibition of TR. GH3 (rat pituitary tumor) cells stably expressing a TR activity sensor consisting of two TR response elements and a luciferase reporter gene. The cytotoxicity of the Tox21 compound library against the GH3.TRE-Luc cell line was tested in parallel by measuring the cell viability using CellTiter-Fluor assay (Promega, Madison, WI) in the same wells.
Tox21 Assay Protocol Summary:
GH3.TRE-Luc cells were dispensed at 1500 cells/4 uL/well into 1536-well white solid bottom plates using a Multidrop Combi dispenser (Thermo Fisher Scientific Inc., Waltham, MA). After the assay plates were incubated at 37 C for 4 hours, 23 nL of library compound or DMSO controls was transferred to the assay plates by a pintool station (Kalypsys, San Diego, CA), followed by addition of 1 ul of T3 (1 nM, final concentration in the wells) to stimulate TR transactivation. The assay plates were incubated at 37 C for 23.5 h, and then 1 uL of CellTiter-Fluor reagent (Promega, Madision, WI) of measuring cytotoxicity was added to each well using a Bioraptr Flying Reagent Dispenser (FRD) workstation (Beckman Coulter, Indianapolis, IN, USA). The plates were incubated at 37C and 5% CO2 for additional 30 min, and fluorescence intensity was measured by a ViewLux plate reader (PerkinElmer, Shelton, CT).
Potency means the concentration at half of the fitted maximal effect.

| SMILES | Potency | activity change, negative = cytotoxic |
| --- | --- | --- |
| Cc1ccccc1N | inactive |  |
| CNC(=O)O/N=C/C(C)(C)SC | inactive |  |
| CC(C)CCCCCCOC(=O)c1ccccc1C(=O)OCCCCCCC(C)C | inactive |  |
| OC[C@@H](O)[C@H]1O[C@@H]2O[C@H](C(Cl)(Cl)Cl)O[C@@H]2[C@H]1O | inactive |  |
| O=C(O)Cc1ccccc1 | inactive |  |
| Nc1ncc([N+](=O)[O-])s1 |  | -1.79% (inactive) |
| COP(=S)(OC)Oc1ccc(SC)c(C)c1 | inactive |  |
| FC(F)(F)c1ccc(Cl)cc1 | inactive |  |
| CC(=O)C1CCOC1=O (stereo not given) |  | 2.39% [at 95 µM] (inactive) |
| OCCCCO |  | -6.16% [at 95 µM] (inactive) |
| CNC(=O)O/N=C(\SC)C(=O)N(C)C | inactive |  |
| NNc1ccccc1 | inactive |  |
| CNCC(O)c1ccc(O)cc1 (stereo not given) | inactive |  |
| Nc1cc(Cl)cc(Cl)c1 |  | -13.8% (inactive) |
| CC[N+](=O)[O-] |  | 17.4% (inactive) |
| CN(C)NC(=O)CCC(=O)O |  | 17.7% [at 95 µM] (inactive) |
| CN(C)CCC#N |  | 0.501% (inactive) |
| Cc1cc(Cl)ccc1OC(C)C(=O)O (stereo not given) |  | 0.738% (inactive) |
| N#Cc1cccc(C#N)c1 |  | 16.4% (inactive) |
| Cl[C@H]1OCCO[C@@H]1Cl |  | 3.37% (inactive) |

| SMILES | Potency | activity change, negative = cytotoxic |
| --- | --- | --- |
| COc1nc(NC(C)C)nc(NC(C)C)n1 |  | 13% (inactive) |
| N#Cc1ccccn1 |  | 4.45% (inactive) |
| Cc1cc(O)ccc1Cl | inactive |  |
| C=CC(=O)OCC(CC)CCCC (stereo not given) | inactive |  |
| CCOP(=S)(OCC)Oc1ccc([N+](=O)[O-])cc1 | inactive |  |
| Nc1ccc([As](=O)(O)O)cc1 | inactive |  |
| O=C(O)c1cc(Oc2ccc(C(F)(F)F)cc2Cl)ccc1[N+](=O)[O-] | inactive |  |
| CNC(=O)O/N=C/C(C)(C)S(C)=O (stereo not given) | inactive |  |
| Nc1ccc(N)cc1 | inactive and 30.8 µM (active) |  |
| O=[N+]([O-])c1ccc(Cl)c(Cl)c1 | inactive |  |
| O=[N+]([O-])c1cc([As](=O)(O)O)ccc1O | inactive |  |
| C/C=C/c1ccc2c(c1)OCO2 | inactive |  |
| COc1cc(-c2ccc(N)c(OC)c2)ccc1N | inactive and 52 µM (active) |  |
| CCCOC(=O)c1ccccc1C(=O)OCCC |  | -7.75% (inactive) |
| CCOP(=S)(OCC)Oc1cc(C)nc(C(C)C)n1 | inactive and 17.2 µM (active) |  |
| CCOC(=O)CC(SP(=O)(OC)OC)C(=O)OCC (stereo not given) |  | -5.31% (inactive) |
| N#CN=C(N)N |  | 2.77% (inactive) |
| O=P1(NCCCl)OCCCN1CCCl (stereo not given) | inactive |  |
| CNC(=O)Oc1cccc2ccccc12 | inactive |  |
| CN(C)C(=O)Nc1cccc(C(F)(F)F)c1 | inactive |  |
